# Results reported in PubChem BioAssay AID624168 (Sanford-Burnham Center for Chemical Genomics, 2012).
# About 800 (0.22%) of roughly 360,000 compounds were called active.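 The calls were made as follows: active = activation of at least 8% versus controls, or a plate z-score of at least 8; inactive = the rest.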 Shown is part of a subset that was picked to be rich in actives.
# Assay: compounds raising alpha-dystroglycan glycosylation – uHTS, Pro5-aDG cells, AlphaScreen, primary screen (AID 624168);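 also: Pro5 are CHO cells carrying HIG-tagged alpha-DG that lacks glycosylation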
# Conditions: alpha-DG glycosylation AlphaScreen (IIH6), at 10 µM, hits give high values, 0% Pro5, 100% B10-LARGE cell signal
row,SMILES,activation
1,Cc1nn(-c2ccccc2)c2c1C(c1cccc([N+](=O)[O-])c1)N(c1ccccc1)C(=O)N2 (stereo unspecified),-0.2% (inactive)
2,C[C@H](CO)N1C[C@H](C)[C@H](CN(C)CC2CC2)Oc2ccc(NC(=O)CCN3CCOCC3)cc2C1=O,0.2% (inactive)
3,O=C1CC(Cc2ccccc2)C(=O)N1c1ccc(Cl)cn1 (stereo unspecified),-0.3% (inactive)
4,CN(C)N1C(N)=C(C#N)C(c2ccc(Br)cc2)C2=C1CCCC2=O (stereo unspecified),0% (inactive)
5,O=C(c1ccc(F)cc1)C1CCN(Cc2cn[nH]c2-c2ccccc2)CC1,-0.1% (inactive)
6,COc1ccc(NC(=O)CSc2nnc(-c3ccccc3F)n2C2CC2)cc1S(N)(=O)=O,6.3% (active)
7,O=C(Nc1nncs1)c1cccc(S(=O)(=O)N2CCCCC2)c1,-0.2% (inactive)
8,CCc1ccccc1S(=O)(=O)Cc1ccc(C(=O)NCCc2ccccc2)o1,13% (active)
9,Cc1c(CN2CCC(CO)(CCOc3ccccc3)CC2)[nH]c2ccc(Cl)cc12,2.4% (inactive)
10,N#Cc1cnn2cc(CCN3CCOCC3)c(-c3ccc(F)cc3)nc12,-0.1% (inactive)
11,COc1ccccc1C(=O)C(O)c1ccccc1OC (stereo unspecified),0.1% (inactive)
12,Cc1ccccc1S(=O)(=O)Cc1ccc(C(=O)NCCN2CCCCC2C)o1 (stereo unspecified),-0.3% (inactive)
13,CCN(CC)CC1(O)CCN(C(=O)c2ccc(Cl)c(Cl)c2)CC1,-0.1% (inactive)
14,COc1ccc(NC(=O)CSc2nnc(C3CC3)n2C)cc1S(=O)(=O)N1CCCCC1,-0.1% (inactive)
15,Cc1ccccc1OCc1nnc(SCC(=O)N2c3ccccc3Sc3ccc(Cl)cc32)o1,0.3% (inactive)
16,O=S(=O)(Nc1ccc(OC(F)(F)F)cc1)c1cccc2nonc12,-0.1% (inactive)
17,OC[C@@H]1CN(Cc2ccc(-c3ccccc3)cc2)C[C@H](n2cnc3c(NC4CCCC4)ncnc32)O1,7.5% (active)
18,Cc1ccc(N2C(=O)SC(N(CC(=O)O)c3ccc(C)cc3)C2=O)cc1 (stereo unspecified),1.3% (inactive)
19,Cc1ccc(CSc2ccc(S(=O)(=O)N3CCCCC3)cn2)cc1,0.2% (inactive)
20,COc1cccc(CN(C)CC(O)COC(c2ccccc2)c2ccccc2C)c1 (stereo unspecified),0.1% (inactive)
21,Cc1ccc(Nc2cc(=O)n(C3CCCCC3)c(=O)[nH]2)cc1C,0.5% (inactive)
22,O=C(COc1cccc(Cl)c1)NCc1ccccc1,0.1% (inactive)
23,O=S(=O)(c1ccc(Br)cc1)N1CCC(c2nc3ccccc3[nH]2)CC1,0.7% (inactive)
24,COc1ccccc1OCC(=O)Nc1c2c(nn1-c1ccc(F)cc1)CS(=O)(=O)C2,-0.1% (inactive)
25,Cc1cccn2c(=O)nc(SCC(=O)NCc3ccccc3Cl)nc12,0.1% (inactive)
26,COc1cccc(-c2nnc(NC(=O)c3ccc(S(=O)(=O)N(CC(C)C)CC(C)C)cc3)o2)c1,6.1% (active)
